Assay results reported in PubChem BioAssay.
A number with no mark means an inactive call. The source made the active and inactive calls.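 The calls were made as follows: active = growth inhibition above 50% at the single 2 µM test dose, taken to imply half-maximal potency below 2 µM; inactive = the rest.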

Assay: antimalarial activity against Dd2 strain (AID 2302);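 also: 0% = DMSO untreated growth and 100% = chloroquine plus artemisinin killed control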
Conditions: P. falciparum Dd2 in RBCs, LDH growth readout, 72 h; at 2 µM; hits give high values
Compound `Clc1ccc(-c2cc3c(NCc4ccncc4)nccc3s2)cc1` has a growth inhibition of 8%.
In the case of `CCN(CC)CCN(Cc1ccc(-c2ccc(C(F)(F)F)cc2)cc1)C(=O)Cn1c(SCc2ccc(F)cc2)cc(=O)c2ccccc21`, the growth inhibition is reported as 70% (active).
In the case of `O=C(Nc1ccccc1)N(Cc1ccccc1-c1cccc(CNCCc2ccccc2)c1)C1CCN(Cc2ccccc2)CC1`, the growth inhibition is reported as 59% (active).
In the case of `Cc1ccccc1N1CCN(c2ccc(C(=O)Nc3ccccc3)cc2)CC1`, the growth inhibition is reported as 91% (active).
With `CN1CCN(CCCN(Cc2cccc(-c3ccc(CNCc4ccc5c(c4)OCO5)cc3)c2)C(=O)CCC2CCCC2)CC1` the growth inhibition was 84% (active).
For `Fc1ccc2nc(-c3cccc(-c4ccc(CNCc5ccccc5)cc4)c3)[nH]c2c1`, the growth inhibition was 89% (active).
For `COc1cc(Cl)c(C)cc1N(Cc1ccccc1-c1ccccc1)S(=O)(=O)c1ccc(C(F)(F)F)cc1`, the growth inhibition was 62% (active).
For `COc1cc(NCC(C)CNCc2cn(Cc3ccccc3)c3ccccc23)nc2ccccc12` (configuration not stated), the growth inhibition was 55% (active).
For `O=S(=O)(c1cccc(Br)c1)N1CCCCC(c2ccc(C(F)(F)F)cc2)=N1`, the growth inhibition was 92% (active).
`COCc1nc(N)nc(N)c1-c1ccc(Cl)c(Cl)c1` showed a growth inhibition of 1%.
For `O=C(NCCCCN1CCC(c2ccc3c(c2OCC2CC2)CCCC3)CC1)c1ccc(NC(=O)c2ccc(Cl)cc2)cc1`, the growth inhibition was 93% (active).
In the case of `Cc1ccc(-c2nnc3c4ccccc4c(C)nn23)cc1S(=O)(=O)N1CCN(CCO)CC1`, the growth inhibition is reported as 62% (active).
Compound `COc1ccc(Nc2nccc(N3CCC(NC(=O)Nc4cc(C)ccc4C)C3)n2)cc1` (configuration not stated) has a growth inhibition of 37%.
`O=c1ccc2ncc(Cl)c3c2n1CC3CN1CCC(NCc2cc3c(cn2)OCCO3)CC1` (configuration not stated) showed a growth inhibition of 29%.
For `CC(=O)c1sc(Cc2nc3ccccc3s2)nc1C`, the growth inhibition was 88% (active).
In the case of `CCN1CCN(c2ccc(Nc3ccnc4ccc(Br)cc34)cc2)CC1`, the growth inhibition is reported as 86% (active).
In the case of `O=C(NCC1Cc2cc(Oc3ccccc3)ccc2O1)c1ccc([N+](=O)[O-])o1` (configuration not stated), the growth inhibition is reported as 81% (active).
Compound `CCN(CC)CCN(Cc1ccc(-c2ccc(C(F)(F)F)cc2)cc1)C(=O)c1ccc(-c2ccc(NC(=O)OC)cc2C)cc1` has a growth inhibition of 42%.
Compound `COc1ccc(CNCCc2cccs2)cc1-c1cccc(S(=O)(=O)NCCN2CCCC2)c1` has a growth inhibition of 41%.
Compound `O=C(Nc1ccc(-c2cccc(-c3nc4ccc(C(F)(F)F)cc4[nH]3)c2)cc1)Nc1ccc(Cl)c(Cl)c1` has a growth inhibition of 23%.
Compound `CCN(CC)CCN(Cc1ccc(-c2ccc(C(F)(F)F)cc2)cc1)C(=O)Cn1c(CCC2CCCCC2)nc(=O)c2ccccc21` has a growth inhibition of 25%.
In the case of `CC(Oc1ccc(NC(=O)c2cccs2)cc1)C(=O)c1ccc(Cl)cc1` (configuration not stated), the growth inhibition is reported as 83% (active).
With `CC(=O)Nc1ccc(C(=O)Nc2ccc(-c3cccc(-c4nc5c(C)cccc5[nH]4)c3)cc2)cn1` the growth inhibition was 74% (active).
`COc1ccc(-c2ccc(CNC(=O)c3ccc(C#N)cc3)c(F)c2)cc1CN1CCCN(C)CC1` gave a growth inhibition of 1%.
With `CC1CN(C(=O)c2sc3ccccc3c2Cl)CC(C)O1` (configuration not stated) the growth inhibition was 98% (active).
For `COc1ccc2nccc([C@@H](O)CN3CCC(NCc4ccc(OC)c(NC(C)=O)c4)CC3)c2c1`, the growth inhibition was 0%.
For `COc1ccc(Nc2nc(C)cc(NC3CCCC3)n2)cc1`, the growth inhibition was 59% (active).
With `COc1cc2nc(NCCc3ccccc3)nc(NCc3cc(C)no3)c2cc1OC` the growth inhibition was 100% (active).
For `c1ccc2c(C3CCN(CCCCOc4ccc5c(c4)CCN(C4CCC4)CC5)CC3)c[nH]c2c1`, the growth inhibition was 100% (active).
`Cc1cc(N[C@@H](Cc2ccccc2)C(=O)NCCCOC(C)C)nc(NCC2CCCCC2)n1` showed a growth inhibition of 25%.
`COc1ccc(C(=O)CCC(=O)N(Cc2ccc(-c3ccc(CNCc4cccnc4)cn3)cc2)C2CCN(Cc3ccccc3)CC2)cc1F` gave a growth inhibition of 26%.
`O=[N+]([O-])c1cc2c(cc1C=NNc1nc(Nc3ccccc3)nc(Nc3ccccc3)n1)OCO2` gave a growth inhibition of 46%.
With `Cc1cccc2[nH]c(-c3cccc(-c4cccc(CN5CCN(c6ccncc6)CC5)c4)c3)nc12` the growth inhibition was 96% (active).
For `CC(C)CCn1c(Sc2ccc(C#N)c([N+](=O)[O-])c2)nnc1-c1cccc(Cl)c1`, the growth inhibition was 82% (active).
With `O=C(Nc1ccc(-c2cccc(-c3nc4ccccc4[nH]3)c2)cc1)Nc1ccc(Cl)c(Cl)c1` the growth inhibition was 80% (active).
Work on `O=C(/C=C/c1ccc(Cl)c(Cl)c1)NCCCCCCN1CCCN(C(=O)Nc2ccc(C(F)(F)F)cc2)CC1` yielded a growth inhibition of 25%.
In the case of `O=C(N[C@@H](Cc1ccccc1)C(=O)NC1CCCc2ccccc21)c1ccc(O)c(-c2ccc(Cl)c(Cl)c2)c1` (some centres not stated), the growth inhibition is reported as 99% (active).
